The results in this text go back to PubChem BioAssay (NCI).

Common to all, as to assay: NCI-60 one-dose screen, 48 h (100 = growth as untreated, 0 = no growth, -100 = all killed)
Holding throughout (conditions): 10 µM unless noted

Experiment [1] has as its system DU-145 prostate.
The subject of experiment [2] is K-562 leukemia.
Experiment [3] relates to MALME-3M melanoma.
The subject of experiment [4] is MDA-MB-231 breast.
For experiment [5], the system named is RXF 393 renal.
Experiment [6] has as its system SF-268 CNS.
In experiment [7] the test system is SF-295 CNS.
Experiment [8] has as its system SF-539 CNS.
Experiment [9] concerns UACC-257 melanoma.
The subject of experiment [10] is M14 melanoma.
Experiment [11] has as its system HCT-15 colon.
Experiment [12] relates to HT29 colon.
In experiment [13] the test system is SNB-75 CNS.
Experiment [14] relates to SNB-19 CNS.
Experiment [15] concerns U251 CNS.
Experiment [16] relates to PC-3 prostate.
In experiment [17] the test system is SK-MEL-5 melanoma.
Experiment [18] relates to UACC-62 melanoma.
The test system of experiment [19] is LOX IMVI melanoma.
Experiment [20] has as its system SK-MEL-28 melanoma.

Compounds without any hit were thinned out: in the full panel of roughly 83,000, 20% have a hit.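 Results are percent growth after 48 hours of single-concentration exposure. 100 means growth as in untreated cells, lower positive values show inhibition; negative values down to -100 show cell death.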 Unmarked numbers belong to inactive results. Calls of active or inactive are those of the source. How the source made its calls: active means growth percent below 10; inactive means the rest.

Consider `COc1ccc([C@H]2c3cc(OC)c(OC)cc3C=C(C=O)C2CO)cc1OC` (stereo not given in full), for which the growth in [1] is 61.9%; in experiment [2], 20.1%; in experiment [3], 68.2%; in [4] it was 70.2%; in [5] it was -9.23% (active); in [6] it was 60.5%. For the same compound, the growth in experiment [7] is 12.7%; in experiment [8] it was 38%; in experiment [9] it was 39.7%; in experiment [10], 35.7%; in experiment [11], 43.1%; in experiment [12], 19%. The growth in [13] was 15.8%; in experiment [14], 50.9%; in [15], 36.2%; in experiment [16], 29%; in experiment [17], 24.6%; in experiment [18], 33.9%. Besides, the growth in experiment [19] was 46.3%; in experiment [20] it was 55.3%.

As for `O=C1CSC(c2c(Cl)cccc2Cl)N1c1nc(Cl)cc(=O)[nH]1` (stereo not given), the growth in [1] is 123%; in [2] it was 93.2%; in [3], 216%; in experiment [4], 108%; in experiment [5], 113%; in experiment [6] it was 106%. The growth in [7] is 91.3%; in experiment [8] it was 102%; in experiment [9] it was 99.6%; in experiment [10], 106%; in experiment [11], 123%; in experiment [12] it was 111%. In addition, the growth is 113% in experiment [13]; 103% in experiment [14]; 112% in [15]; 73.1% in experiment [16]; 97% in experiment [17]; 102% in experiment [18]. The values for the growth in experiment [19] and in experiment [20] were 104% and 115%, respectively.

Regarding `S=C(c1cccs1)N1CCN(c2cccc(Cl)c2)CC1`, the growth in [1] was 98.3%; in [2], 93.5%; in [3] it was 80.9%; in experiment [4], 92.5%; in experiment [5] it was 100%; in experiment [6] it was 104%. Moreover, the growth is 111% in experiment [7]; 99.8% in [8]; 105% in [9]; 99.4% in experiment [10]; 88.7% in [11]; 89.8% in experiment [12]. The growth in experiment [13] was 100%; in [14], 102%; in [15], 93.7%; in [16] it was 89.5%; in [17], 92.1%; in experiment [18] it was 88.1%. Moreover, the growth was 109% in [19] and 104% in experiment [20].

On to `CCOC(=O)NCCc1ccccc1`, for which the growth in [1] is 118%; in experiment [2], 91.4%; in experiment [3], 110%; in [4] it was 116%; in [5], 115%; in [6] it was 114%. The growth in [7] was 98.3%; in [8], 111%; in [9], 100%; in experiment [10], 110%; in experiment [11], 118%; in experiment [12], 102%. For the same compound, the growth in [13] is 78.7%; in experiment [14], 103%; in experiment [15] it was 108%; in experiment [16] it was 101%; in experiment [17], 111%; in experiment [18] it was 88.8%. The growth was 93.9% in [19] and 118% in experiment [20].

For `CCc1ccc2nc(NC(=O)Cc3csc(NC(=O)c4ccco4)n3)sc2c1`, the growth in experiment [1] is 67%; in experiment [2], 64.5%; in experiment [3], 59.6%; in [4], 67.9%; in experiment [5] it was 73.1%; in [6], 43.3%. The growth in [7] was 77.6%; in experiment [8] it was 34.8%; in experiment [9], 101%; in experiment [10] it was 96.7%; in experiment [11], 95.5%; in experiment [12], 86.5%. In addition, the growth in experiment [13] is 47.1%; in experiment [14], 64.4%; in experiment [15], 67.3%; in experiment [16] it was 66.1%; in [17] it was 81.6%; in [18], 65.9%. Further, the growth in experiment [19] is 85.7%; in experiment [20], 90.9%.

`CCOc1ccc2nc(SCc3nc4n(n3)S(=O)(=O)c3ccccc3N4C)sc2c1`: the growth in experiment [1] is 25.3%; in [2] it was 34.8%; in experiment [3], 10.1%; in experiment [4], 10.5%; in experiment [5] it was 7.23% (active); in experiment [6], 25.9%. Moreover, the growth in [7] is 6.74% (active); in experiment [8] it was 8.46% (active); in experiment [9], 24.4%; in experiment [10], 5.88% (active); in experiment [11], 26.9%; in experiment [12], 62.3%. The growth is -15% (active) in [13]; 30.6% in [14]; 16.3% in experiment [15]; 19.5% in [16]; -23.9% (active) in [17]; 25.9% in experiment [18]. Moreover, the growth in experiment [19] was 19.8%; in [20], 45.7%.

For the compound `O=C(CSc1nccc(Nc2ccc(S(=O)(=O)Nc3nccs3)cc2)n1)c1ccc(C(F)(F)F)cc1`, the growth in experiment [1] was 114%; in [2], 114%; in experiment [3], 102%; in experiment [4] it was 120%; in [5], 95.5%; in [6], 110%. For the same compound, the growth in experiment [7] is 96.7%; in experiment [8], 95.7%; in experiment [9] it was 99.3%; in experiment [10], 100%; in [11], 103%; in experiment [12], 106%. For the same compound, the growth in experiment [13] was 91.5%; in experiment [14] it was 93.2%; in experiment [15] it was 86.6%; in experiment [16], 93.2%; in experiment [17] it was 95.1%; in experiment [18], 93.2%. The growth is 99.2% in experiment [19] and 108% in experiment [20].

Turning to `Brc1ccc2[nH]cc(-c3nc(-c4c[nH]c5ccncc45)cs3)c2c1`, the growth in [1] was -91.4% (active); in experiment [2] it was -61.5% (active); in [3] it was -83.6% (active); in experiment [4] it was -84.4% (active); in [5], -91.8% (active); in [6], -65.7% (active). Moreover, the growth in [7] is -84.8% (active); in [8], -94.9% (active); in [9] it was -23.2% (active); in experiment [10] it was -73.3% (active); in [11], -67.8% (active); in [12], -63.2% (active). In addition, the growth in experiment [13] is 51.9%; in experiment [14] it was -79.5% (active); in experiment [15], -83.9% (active); in [16], -66.8% (active); in [17], -44.1% (active); in experiment [18] it was -79.4% (active). Moreover, the growth is -97.4% (active) in experiment [19] and -95.6% (active) in experiment [20].
